{"source": "the supplement of paper PMC6555819"}
{"tested_on": "PPARg:RXRa 90nM:30nM, anti-RXR (NR concentration 90 nM, RXRa partner concentration 30 nM)", "experiment": "PBM binding z-score (relative to random genomic background probes); higher = stronger binding; sequences stand for … in GC…GCGATTGACAGCGTAGAATGAAGG", "how_it_was_run": "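Scanned fluorescence from custom Agilent 4×180K protein-binding microarrays was regression-normalized. Binding z-scores use random background probes as reference. Ligand-free nuclear receptor dimers were incubated on the arrays for 1 h and detected with antibodies against each partner (one per run).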"}
{"sequence": "CTACCAAGGTGAACAAGGTCGTTGACTACTATTC", "PBM binding z-score": 0.985}
{"sequence": "GCTAGCTGGTCAGTAAAAGGTCACACACCGGTCG", "PBM binding z-score": 3.75}
{"sequence": "AGTCAAAGTTCACTAGGTAACGTCAGATTCAGCT", "PBM binding z-score": 5.98}
{"sequence": "CTCGAAAGGTAGGTTGAGGTGAGTATACGGATAA", "PBM binding z-score": 0.104}
{"sequence": "TCATATAGGTAAATGCGAGGTGAAAGTCCGATCT", "PBM binding z-score": 3.07}
{"sequence": "TAGCCTAGGGCATTGGGCCAGTATAGTACGCATC", "PBM binding z-score": -0.368}
{"sequence": "ATCTCTAGGTAAAGTTCAGTAAAAGATCGATAGA", "PBM binding z-score": 4.14}
{"sequence": "CAGCCTAGGTCAGGGCTAGTATAGGAGGAACGTT", "PBM binding z-score": 0.264}
{"sequence": "CAGACTAGGTCAGGGCCAGTATAGGAGGAACGTT", "PBM binding z-score": 2.5}
{"sequence": "CCTCGGAGGACAGAAGGTCAGAGTTGTCCGCTTT", "PBM binding z-score": 0.173}
{"sequence": "CTCGAAAGGTCGGTTGAGGTGAGTATCCGGATAA", "PBM binding z-score": 0.975}
{"sequence": "ATCGAAAGGTCGAGGTGAGTATAGAGAAAGGGAA", "PBM binding z-score": 2.62}
{"sequence": "AATACAGGGTCATCGTAGGCCAAAGTACGCACAG", "PBM binding z-score": 4.78}
{"sequence": "CGTCCAAGCTCAATGCTAGGTCAGTGAAAGCATT", "PBM binding z-score": -0.627}
{"sequence": "ATCTCTAGGTAAAGATAGTTCAGTGACTGCAAAT", "PBM binding z-score": 0.0894}
{"sequence": "TCTATTAGTTGAAGGGCAACCGGCGAGTCCGTTT", "PBM binding z-score": 2.92}
{"sequence": "CTCGAAACGTCGGTTGAGGTGAGTATACGGATAA", "PBM binding z-score": -0.221}
{"sequence": "ACTAGCAGGCCAAGGGACACTCAAGATTAGTCCG", "PBM binding z-score": 1.86}
{"sequence": "TTACCAAGGTTAAGGTCGTTGATCCCTCTGTAGA", "PBM binding z-score": 2.99}
{"sequence": "GCTGCTAGGTCAGGTTGGACAGCTAACGGGTACG", "PBM binding z-score": -0.0943}
{"sequence": "GCTATTCGTTGAAAGGGCAACCGAATGATTCTCG", "PBM binding z-score": 2.16}
{"sequence": "CAAACTAGGTCAAAGGTCAATGTCGAGCCAACCA", "PBM binding z-score": 14.2}
